Measured values taken from PMC7862700, “An all-to-all approach to the identification of sequence-specific readers for epigenetic DNA modifications on cytosine”.

Key:
Assay in all cases: DAPPL (digital affinity profiling via proximity ligation, sequencing); 10 mM Tris-HCl pH 7.5, 50 mM NaCl, 1 mM DTT, 4% glycerol, room temperature, 30 min; GST-TFs on glutathione beads, 16-mer random dsDNA library, 0.1% formaldehyde crosslink after washing; high values mean tight binding
FEV = target: T1, FEV (Homo sapiens, UniProt Q99581 1-238); conditions: protein: recombinant; tags: N-terminal GST; dsDNA, one strand shown
T1 sequence: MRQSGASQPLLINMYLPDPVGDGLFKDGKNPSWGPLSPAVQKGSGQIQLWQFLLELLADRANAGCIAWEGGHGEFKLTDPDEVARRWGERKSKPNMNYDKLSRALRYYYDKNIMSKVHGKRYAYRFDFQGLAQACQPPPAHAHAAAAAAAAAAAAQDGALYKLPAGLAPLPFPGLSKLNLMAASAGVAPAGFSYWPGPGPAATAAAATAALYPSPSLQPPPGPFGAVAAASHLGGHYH
Method in brief: (§1)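 Sequencing on an Illumina NextSeq500 followed washing, crosslinking with 0.1% formaldehyde, proximity ligation (BsaI/T4 ligase, 1 h, 37 °C) and PCR amplification of pools that had been incubated for 30 min at room temperature with 200 nmole of a random double-stranded 16-mer DNA library in Tris/NaCl/DTT/glycerol buffer. Each pool held DNA-barcoded human transcription factors, expressed in yeast as GST fusions and captured on glutathione beads, plus a tag-only sample. Binding signal is a hexamer's read frequency for a factor divided by its frequency in the tag-only sample.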

ETV5 = ETV5 (Homo sapiens, UniProt P41161 1-510); conditions: protein: recombinant; tags: N-terminal GST; dsDNA, one strand shown
Method in brief: as §1

HSF1 = HSF1 (Homo sapiens, UniProt Q00613 1-529); conditions: protein: recombinant; tags: N-terminal GST; chain copies: 3; dsDNA, one strand shown
Method in brief: as §1

SPIC = target: T2, SPIC (Homo sapiens, UniProt Q8N5J4 1-248); conditions: protein: recombinant; tags: N-terminal GST; dsDNA, one strand shown
T2 sequence: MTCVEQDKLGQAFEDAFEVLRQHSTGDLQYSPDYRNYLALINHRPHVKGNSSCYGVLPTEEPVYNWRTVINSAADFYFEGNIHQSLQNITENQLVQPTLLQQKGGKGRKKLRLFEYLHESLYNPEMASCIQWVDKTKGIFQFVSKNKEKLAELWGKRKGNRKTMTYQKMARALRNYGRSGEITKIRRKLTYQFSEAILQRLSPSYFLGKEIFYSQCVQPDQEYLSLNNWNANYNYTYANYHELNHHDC
Method in brief: as §1

ELF4 = ELF4 (Homo sapiens, UniProt Q99607 1-663); conditions: protein: recombinant; tags: N-terminal GST; dsDNA, one strand shown
Method in brief: as §1

ELK4 = target: T3, ELK4 (Homo sapiens, UniProt P28324-2 1-405); conditions: protein: recombinant; tags: N-terminal GST; dsDNA, one strand shown
T3 sequence: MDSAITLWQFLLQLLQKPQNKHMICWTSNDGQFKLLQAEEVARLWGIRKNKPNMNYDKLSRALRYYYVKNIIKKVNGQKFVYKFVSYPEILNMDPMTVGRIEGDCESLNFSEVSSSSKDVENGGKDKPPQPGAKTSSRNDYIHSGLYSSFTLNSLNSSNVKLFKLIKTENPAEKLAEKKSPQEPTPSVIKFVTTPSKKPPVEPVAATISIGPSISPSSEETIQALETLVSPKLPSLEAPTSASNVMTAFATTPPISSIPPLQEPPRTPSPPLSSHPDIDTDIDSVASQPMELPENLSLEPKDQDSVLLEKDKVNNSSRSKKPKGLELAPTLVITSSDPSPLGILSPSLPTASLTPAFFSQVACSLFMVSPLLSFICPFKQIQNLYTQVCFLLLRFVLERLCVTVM
Method in brief: as §1

ETV2 = target: T4, ETV2 (Homo sapiens, UniProt O00321 1-342); conditions: protein: recombinant; tags: N-terminal GST; dsDNA, one strand shown
T4 sequence: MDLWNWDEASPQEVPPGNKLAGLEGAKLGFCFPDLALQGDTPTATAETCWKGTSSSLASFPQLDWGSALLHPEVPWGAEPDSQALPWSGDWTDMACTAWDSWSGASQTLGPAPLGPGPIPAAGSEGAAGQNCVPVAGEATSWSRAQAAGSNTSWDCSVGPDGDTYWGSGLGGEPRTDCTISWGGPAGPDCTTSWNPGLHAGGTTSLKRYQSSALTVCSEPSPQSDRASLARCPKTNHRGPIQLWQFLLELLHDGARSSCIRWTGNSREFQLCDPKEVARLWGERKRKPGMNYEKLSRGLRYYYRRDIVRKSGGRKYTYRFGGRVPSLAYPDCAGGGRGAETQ
Method in brief: as §1

ELF3 = target: T5, ELF3 (Homo sapiens, UniProt P78545 1-371); conditions: protein: recombinant; tags: N-terminal GST; dsDNA, one strand shown
T5 sequence: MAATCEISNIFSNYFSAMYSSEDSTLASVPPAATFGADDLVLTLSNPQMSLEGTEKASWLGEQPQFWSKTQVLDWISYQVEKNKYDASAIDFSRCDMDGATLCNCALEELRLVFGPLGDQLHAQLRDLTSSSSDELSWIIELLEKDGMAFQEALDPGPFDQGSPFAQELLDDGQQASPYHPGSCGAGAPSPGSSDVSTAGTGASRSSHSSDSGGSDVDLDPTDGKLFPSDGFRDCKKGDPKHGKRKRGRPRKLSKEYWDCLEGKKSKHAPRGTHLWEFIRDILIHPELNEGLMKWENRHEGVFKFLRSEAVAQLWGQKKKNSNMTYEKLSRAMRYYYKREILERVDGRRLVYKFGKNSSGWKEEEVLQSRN
Method in brief: as §1

CRX = CRX (Homo sapiens, UniProt O43186 1-299); conditions: protein: recombinant; tags: N-terminal GST; dsDNA, one strand shown
Method in brief: as §1

ETV1 = ETV1 (Homo sapiens, UniProt P50549 1-477); conditions: protein: recombinant; tags: N-terminal GST; dsDNA, one strand shown
Method in brief: as §1

ETV3L = target: T6, ETV3L (Homo sapiens, UniProt Q6ZN32 1-361); conditions: protein: recombinant; tags: N-terminal GST; dsDNA, one strand shown
T6 sequence: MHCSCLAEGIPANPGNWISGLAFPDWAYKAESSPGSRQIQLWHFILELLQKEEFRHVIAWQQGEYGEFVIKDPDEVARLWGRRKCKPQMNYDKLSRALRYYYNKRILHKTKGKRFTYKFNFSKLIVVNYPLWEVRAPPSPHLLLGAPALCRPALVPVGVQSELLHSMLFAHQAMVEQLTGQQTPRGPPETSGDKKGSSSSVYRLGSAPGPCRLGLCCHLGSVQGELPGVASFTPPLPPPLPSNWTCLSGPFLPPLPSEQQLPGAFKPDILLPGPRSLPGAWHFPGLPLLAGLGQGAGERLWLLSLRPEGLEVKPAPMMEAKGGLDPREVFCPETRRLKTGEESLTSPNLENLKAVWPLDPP
Method in brief: as §1

ETS2 = target: T7, ETS2 (Homo sapiens, UniProt P15036 1-469); conditions: protein: recombinant; tags: N-terminal GST; dsDNA, one strand shown
T7 sequence: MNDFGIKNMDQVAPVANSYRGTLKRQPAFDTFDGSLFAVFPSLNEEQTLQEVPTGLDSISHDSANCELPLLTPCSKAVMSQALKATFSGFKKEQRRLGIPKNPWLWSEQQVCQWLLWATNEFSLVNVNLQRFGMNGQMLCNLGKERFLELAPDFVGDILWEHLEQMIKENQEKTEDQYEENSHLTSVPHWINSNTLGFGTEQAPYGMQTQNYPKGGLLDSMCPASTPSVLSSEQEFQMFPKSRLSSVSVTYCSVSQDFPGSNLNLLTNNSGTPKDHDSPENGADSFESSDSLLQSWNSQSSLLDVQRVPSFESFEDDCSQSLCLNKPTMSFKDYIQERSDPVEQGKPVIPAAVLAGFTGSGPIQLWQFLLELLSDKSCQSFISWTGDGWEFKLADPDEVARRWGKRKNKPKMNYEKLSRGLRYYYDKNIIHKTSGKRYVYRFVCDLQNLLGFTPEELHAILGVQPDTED
Method in brief: as §1

SPDEF = target: T8, SPDEF (Homo sapiens, UniProt O95238 1-335); conditions: protein: recombinant; tags: N-terminal GST; dsDNA, one strand shown
T8 sequence: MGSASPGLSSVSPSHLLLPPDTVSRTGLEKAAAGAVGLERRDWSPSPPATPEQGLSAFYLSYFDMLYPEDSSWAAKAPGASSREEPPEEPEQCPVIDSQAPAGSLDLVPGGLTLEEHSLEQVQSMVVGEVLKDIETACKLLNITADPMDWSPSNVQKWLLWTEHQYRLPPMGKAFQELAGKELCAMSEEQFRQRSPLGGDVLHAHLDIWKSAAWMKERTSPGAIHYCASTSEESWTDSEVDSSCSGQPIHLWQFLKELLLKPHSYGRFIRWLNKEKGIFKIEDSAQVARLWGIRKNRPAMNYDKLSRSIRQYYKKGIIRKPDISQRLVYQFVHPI
Method in brief: as §1

ETV7 = target: T9, ETV7 (Homo sapiens, UniProt Q9Y603 1-341); conditions: protein: recombinant; tags: N-terminal GST; dsDNA, one strand shown
T9 sequence: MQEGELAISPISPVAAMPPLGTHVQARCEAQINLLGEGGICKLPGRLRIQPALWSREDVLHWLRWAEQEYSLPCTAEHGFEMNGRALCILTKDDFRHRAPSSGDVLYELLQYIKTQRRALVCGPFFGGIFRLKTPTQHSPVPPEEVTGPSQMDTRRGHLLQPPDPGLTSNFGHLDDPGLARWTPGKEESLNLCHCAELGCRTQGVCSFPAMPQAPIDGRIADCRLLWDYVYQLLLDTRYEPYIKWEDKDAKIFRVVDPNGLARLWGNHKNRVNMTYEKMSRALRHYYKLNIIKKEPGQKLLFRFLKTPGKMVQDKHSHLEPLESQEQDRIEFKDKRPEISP
Method in brief: as §1

ELF5 = target: T10, ELF5 (Homo sapiens, UniProt Q9UKW6-2 1-255); conditions: protein: recombinant; tags: N-terminal GST; dsDNA, one strand shown
T10 sequence: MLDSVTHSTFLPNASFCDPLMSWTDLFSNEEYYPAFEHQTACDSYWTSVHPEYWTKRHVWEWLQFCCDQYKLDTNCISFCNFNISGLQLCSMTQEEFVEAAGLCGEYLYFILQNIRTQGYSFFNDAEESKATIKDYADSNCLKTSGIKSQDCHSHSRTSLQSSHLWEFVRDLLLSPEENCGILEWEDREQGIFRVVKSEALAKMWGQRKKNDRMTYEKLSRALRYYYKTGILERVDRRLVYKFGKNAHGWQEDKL
Method in brief: as §1

ETV3 = target: T11, ETV3 (Homo sapiens, UniProt P41162-2 1-143); conditions: protein: recombinant; tags: N-terminal GST; dsDNA, one strand shown
T11 sequence: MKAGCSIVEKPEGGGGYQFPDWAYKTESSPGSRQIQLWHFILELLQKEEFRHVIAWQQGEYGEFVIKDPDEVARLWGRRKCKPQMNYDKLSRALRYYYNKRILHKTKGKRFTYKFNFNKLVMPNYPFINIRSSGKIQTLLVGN
Method in brief: as §1

ETV6 = ETV6 (Homo sapiens, UniProt P41212 1-452); conditions: protein: recombinant; tags: N-terminal GST; dsDNA, one strand shown
Method in brief: as §1

ETV6, sequence (P41212 whole entry): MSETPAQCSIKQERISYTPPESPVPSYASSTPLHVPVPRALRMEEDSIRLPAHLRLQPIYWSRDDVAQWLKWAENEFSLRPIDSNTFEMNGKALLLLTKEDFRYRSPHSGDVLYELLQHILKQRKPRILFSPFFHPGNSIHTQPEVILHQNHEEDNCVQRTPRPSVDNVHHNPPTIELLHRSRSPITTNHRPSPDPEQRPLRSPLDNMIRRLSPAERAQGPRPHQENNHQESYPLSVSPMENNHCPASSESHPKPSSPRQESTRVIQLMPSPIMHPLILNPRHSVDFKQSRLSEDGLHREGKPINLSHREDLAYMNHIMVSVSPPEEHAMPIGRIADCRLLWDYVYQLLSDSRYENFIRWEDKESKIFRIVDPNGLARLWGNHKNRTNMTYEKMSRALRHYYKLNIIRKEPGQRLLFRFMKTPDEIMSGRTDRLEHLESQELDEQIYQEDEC
ETV1, sequence (P50549 whole entry): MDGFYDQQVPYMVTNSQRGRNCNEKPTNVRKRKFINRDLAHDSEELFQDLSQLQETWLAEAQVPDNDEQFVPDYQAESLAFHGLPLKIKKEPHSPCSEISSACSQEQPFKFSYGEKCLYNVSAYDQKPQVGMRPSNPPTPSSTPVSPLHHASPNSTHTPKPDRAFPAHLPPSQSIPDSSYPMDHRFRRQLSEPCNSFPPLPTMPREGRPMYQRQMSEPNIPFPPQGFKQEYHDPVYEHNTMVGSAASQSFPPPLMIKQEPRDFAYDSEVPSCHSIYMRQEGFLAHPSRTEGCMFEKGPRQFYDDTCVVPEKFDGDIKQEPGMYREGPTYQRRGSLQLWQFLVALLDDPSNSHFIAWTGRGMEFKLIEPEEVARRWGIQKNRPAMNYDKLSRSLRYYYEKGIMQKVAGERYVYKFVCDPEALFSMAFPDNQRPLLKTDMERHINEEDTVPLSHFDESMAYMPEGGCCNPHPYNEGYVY
CRX, sequence (O43186 whole entry): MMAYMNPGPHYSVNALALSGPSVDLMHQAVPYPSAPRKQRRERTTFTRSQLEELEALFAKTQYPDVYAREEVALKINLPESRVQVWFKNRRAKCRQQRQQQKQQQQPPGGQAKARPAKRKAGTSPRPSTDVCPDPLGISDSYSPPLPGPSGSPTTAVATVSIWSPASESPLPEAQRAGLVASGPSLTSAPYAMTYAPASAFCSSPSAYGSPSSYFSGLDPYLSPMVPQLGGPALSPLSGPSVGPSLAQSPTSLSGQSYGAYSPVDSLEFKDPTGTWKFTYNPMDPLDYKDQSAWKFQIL
ELF4, sequence (Q99607 whole entry): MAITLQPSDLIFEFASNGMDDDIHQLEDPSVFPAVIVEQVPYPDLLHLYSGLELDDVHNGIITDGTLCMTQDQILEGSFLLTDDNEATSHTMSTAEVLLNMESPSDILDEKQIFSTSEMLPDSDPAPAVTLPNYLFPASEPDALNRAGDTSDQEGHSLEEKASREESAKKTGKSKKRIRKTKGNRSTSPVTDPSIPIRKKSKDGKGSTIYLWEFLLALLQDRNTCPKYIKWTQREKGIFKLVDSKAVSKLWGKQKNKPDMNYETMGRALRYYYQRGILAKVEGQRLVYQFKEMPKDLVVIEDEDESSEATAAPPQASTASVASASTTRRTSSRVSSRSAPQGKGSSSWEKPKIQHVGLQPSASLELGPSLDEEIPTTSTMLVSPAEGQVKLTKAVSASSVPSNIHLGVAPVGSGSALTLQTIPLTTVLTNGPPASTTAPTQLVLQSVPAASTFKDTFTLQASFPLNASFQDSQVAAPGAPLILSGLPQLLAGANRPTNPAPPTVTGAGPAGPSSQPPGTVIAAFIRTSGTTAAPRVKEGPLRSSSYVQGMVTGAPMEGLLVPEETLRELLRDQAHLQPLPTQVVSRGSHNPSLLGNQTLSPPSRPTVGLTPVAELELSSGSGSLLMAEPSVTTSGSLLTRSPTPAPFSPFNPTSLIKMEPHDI
ETV5, sequence (P41161 whole entry): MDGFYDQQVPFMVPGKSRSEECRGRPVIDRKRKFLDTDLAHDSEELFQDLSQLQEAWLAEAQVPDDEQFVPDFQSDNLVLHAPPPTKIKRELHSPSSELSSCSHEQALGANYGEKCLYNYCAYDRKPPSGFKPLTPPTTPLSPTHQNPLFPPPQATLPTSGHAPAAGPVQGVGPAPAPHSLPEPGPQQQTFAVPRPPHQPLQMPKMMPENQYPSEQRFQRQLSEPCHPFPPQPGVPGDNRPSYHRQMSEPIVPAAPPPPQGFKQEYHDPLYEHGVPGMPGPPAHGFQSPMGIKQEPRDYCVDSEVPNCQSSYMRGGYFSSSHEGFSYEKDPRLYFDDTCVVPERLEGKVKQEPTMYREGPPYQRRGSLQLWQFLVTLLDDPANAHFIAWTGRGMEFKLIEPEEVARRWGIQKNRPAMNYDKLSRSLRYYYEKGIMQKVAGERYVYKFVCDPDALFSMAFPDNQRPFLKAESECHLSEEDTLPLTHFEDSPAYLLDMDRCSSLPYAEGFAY
HSF1, sequence (Q00613 whole entry): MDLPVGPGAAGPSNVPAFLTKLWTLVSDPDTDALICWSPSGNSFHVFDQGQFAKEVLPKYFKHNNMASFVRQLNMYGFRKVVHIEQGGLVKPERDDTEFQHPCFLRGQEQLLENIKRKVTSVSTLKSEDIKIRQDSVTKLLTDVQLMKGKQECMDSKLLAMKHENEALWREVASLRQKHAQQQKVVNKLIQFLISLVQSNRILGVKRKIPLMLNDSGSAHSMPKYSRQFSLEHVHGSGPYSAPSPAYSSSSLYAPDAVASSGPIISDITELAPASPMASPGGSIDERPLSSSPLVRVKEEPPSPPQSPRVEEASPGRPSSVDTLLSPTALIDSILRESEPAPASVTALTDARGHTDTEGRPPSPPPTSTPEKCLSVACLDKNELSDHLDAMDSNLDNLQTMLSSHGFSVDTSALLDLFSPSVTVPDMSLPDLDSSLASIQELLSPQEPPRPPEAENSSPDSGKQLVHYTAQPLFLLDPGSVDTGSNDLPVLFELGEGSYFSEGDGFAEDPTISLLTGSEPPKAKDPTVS

Sequence: GTTAAT
- binding signal (FEV): 1.08 fold enrichment (6-mer frequency, TF over GST control)
- binding signal (ETV5): 1.17 fold enrichment (6-mer frequency, TF over GST control)
- binding signal (HSF1): 1.6 fold enrichment (6-mer frequency, TF over GST control)
- binding signal (SPIC): 1.11 fold enrichment (6-mer frequency, TF over GST control)
- binding signal (ELF4): 1.14 fold enrichment (6-mer frequency, TF over GST control)
- binding signal (ELK4): 1.05 fold enrichment (6-mer frequency, TF over GST control)
- binding signal (ETV2): 1.18 fold enrichment (6-mer frequency, TF over GST control)
- binding signal (ELF3): 1.09 fold enrichment (6-mer frequency, TF over GST control)
- binding signal (CRX): 2.41 fold enrichment (6-mer frequency, TF over GST control)
- binding signal (ETV1): 1 fold enrichment (6-mer frequency, TF over GST control)
- binding signal (ETV3L): 1.11 fold enrichment (6-mer frequency, TF over GST control)
- binding signal (ETS2): 1.08 fold enrichment (6-mer frequency, TF over GST control)
- binding signal (SPDEF): 1.09 fold enrichment (6-mer frequency, TF over GST control)
- binding signal (ETV7): 1.07 fold enrichment (6-mer frequency, TF over GST control)
- binding signal (ELF5): 1.1 fold enrichment (6-mer frequency, TF over GST control)
- binding signal (ETV3): 1.1 fold enrichment (6-mer frequency, TF over GST control)
- binding signal (ETV6): 1.06 fold enrichment (6-mer frequency, TF over GST control)
